# PubChem BioAssay (NCATS)
# Inconclusive results are not listed. A call without a number means that no potency is given here. Activity calls are given as the source filed them. Unless noted, calls follow the shape of the dose curve; as a rule, active = well fitted curve in the direction sought with a large enough effect; inconclusive = small, poorly fitted or top-dose-only effect, or another doubt; inactive = no such curve, though single readings can be large; an effect the other way counts as inactive or inconclusive. Non-standard residues stand in square brackets, D forms with d. Residues, ends and D or L forms follow the SMILES beside them. Orn = NCCC[C@H](N)C(=O)O
# Experiments:
# [1] = qHTS assay to identify small molecule inhibitors of chordoma cells - UCH-2 (AID 1259356); also: potency is read from the fitted curve at half-maximal effect
# [2] = P-glycoprotein substrates identified in KB-8-5-11 adenocarcinoma cell line, qHTS therapeutic library screen (AID 1346987); also: nearly all actives have a fitted effect of over 65% in size; also: potency is read from the fitted curve at half-maximal effect
# Procedure, shortened: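 KB-8-5-11: colchicine-selected sub-line of KB-3-1 over-expressing P-gp; assay medium lacked colchicine. 72 h drug exposure at 37 degree C, CellTiter-Glo.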
# [3] = qHTS profiling for inhibitors of Plasmodium falciparum (HB3) proliferation (AID 743324); conditions: Plasmodium falciparum HB3 blood-stage proliferation; at 28.7 µM (top of the series) unless noted
# Procedure, shortened: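 P. falciparum HB3 grown in erythrocytes (0.3% parasitemia, 2.5% hematocrit final) with compound for 72 h at 37 C, 5% CO2. Parasite DNA detected by SYBR Green after saponin/triton lysis overnight; normalized to 0.29 uM artemisinin and DMSO.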
# [4] = qHTS profiling of the MIPE4 collection as inhibitors of Plasmodium falciparum (3D7) proliferation (AID 743344; call rule not given here); conditions: P. falciparum 3D7 in erythrocytes, SYBR Green DNA fluorescence, 72 h; at 28.5 µM (top of the series) unless noted
# Procedure, shortened: (§1)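 Erythrocytes infected with P. falciparum (0.3% parasitemia, 2.5% hematocrit) incubated with compounds 72 h at 37 C, 5% CO2. Lysis with saponin/Triton buffer containing SYBR Green I, overnight at room temperature in the dark; DNA fluorescence (485/535 nm) normalised to 0.29 uM artemisinin and DMSO.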
# [5] = qHTS profiling of the MIPE4 collection as inhibitors of Plasmodium falciparum (DD2) proliferation (AID 743345; call rule not given here); conditions: P. falciparum Dd2 in erythrocytes, SYBR Green DNA, 72 h; at 28.5 µM (top of the series) unless noted
# Procedure, shortened: as §1
# [6] = qHTS profiling of the MIPE4 collection as inhibitors of Plasmodium falciparum (DD2) proliferation (Rep 2) (AID 743346; call rule not given here); conditions: P. falciparum Dd2 in erythrocytes, SYBR Green DNA, 72 h; at 28.5 µM (top of the series) unless noted
# Procedure, shortened: as §1
# [7] = qHTS profiling of the MIPE4 collection as inhibitors of Plasmodium falciparum (HB3) proliferation (AID 743347; call rule not given here); conditions: P. falciparum HB3 in erythrocytes, SYBR Green DNA, 72 h; at 28.5 µM (top of the series) unless noted
# Procedure, shortened: as §1
structure (smiles),measurement,setting,value
CCCCCCCC/C=C\CCCCCCCC(=O)O,Potency,[1],inactive
same,Potency,[2],inactive
CC(C)C[C@@H]1NC(=O)[C@H](CCCN)NC(=O)[C@H](C(C)C)NC(=O)[C@@H]2CCCN2C(=O)[C@@H](Cc2ccccc2)NC(=O)[C@H](CC(C)C)NC(=O)[C@H](CCCN)NC(=O)[C@H](C(C)C)NC(=O)[C@@H]2CCCN2C(=O)[C@@H](Cc2ccccc2)NC1=O (cyclo(V[Orn]L[dF]PV[Orn]L[dF]P)),"remaining proliferation (% of control), lower = more inhibition",[3],-1.03%
same,"parasite growth, % of DMSO control",[4],6.95%
same,"parasite growth remaining, % of DMSO control (lower = more inhibition)",[5],5.43%
same,"parasite growth, % of control (lower = inhibition)",[6],6.21%
same,"growth, % of control",[7],4.03%
same,Potency,[1],8.2 µM (active)
same,Potency,[2],inactive
CC(=O)N[C@@H](CC(=O)N[C@@H](CCC(=O)O)C(=O)O)C(=O)O,Potency,[1],inactive
same,Potency,[2],inactive
CCc1ccc2c(c1)N(CC(C)CN(C)C)c1ccccc1S2 (stereo unspecified),Potency,[1],inactive
same,Potency,[2],25.9 µM (active)
O=S(=O)(O)O,Potency,[1],inactive
same,Potency,[2],inactive
O=C(O)CCC(=O)C(=O)O,Potency,[1],inactive
same,Potency,[2],inactive
C[C@]12CCC(=O)C=C1CC[C@@H]1[C@@H]2[C@@H](O)C[C@@]2(C)[C@H]1CC[C@]2(O)C(=O)COP(=O)(O)O,Potency,[1],inactive
same,Potency,[2],inactive
N[C@H](C(=O)O)[C@@H]1CC(Cl)=NO1,Potency,[1],inactive
same,Potency,[2],4.11 µM (active)
C=C1CC[C@@H]2[C@](C)(CO)[C@H](O)CC[C@@]2(C)[C@@H]1C/C=C1/C(=O)OC[C@H]1O,Potency,[1],inactive
same,Potency,[2],inactive
IC(I)I,Potency,[1],inactive
same,Potency,[2],inactive
C=CCSSSCC=C,Potency,[1],inactive
same,Potency,[2],inactive
CC(=O)N(CC(C)C(=O)O)c1c(I)cc(I)c(N)c1I (stereo unspecified),Potency,[1],inactive
same,Potency,[2],inactive
C=C(NC(=O)C(=C)NC(=O)c1csc(C2=N[C@@H]3c4csc(n4)[C@H]4NC(=O)c5csc(n5)[C@H]([C@](C)(O)[C@@H](C)O)NC(=O)[C@H]5CSC(=N5)C(=CC)NC(=O)C([C@@H](C)O)NC(=O)c5csc(n5)[C@]3(CC2)NC(=O)[C@H](C)NC(=O)C(=C)NC(=O)[C@H](C)NC(=O)C([C@@H](C)CC)NC2C=Cc3c([C@H](C)O)cc(nc3C2O)C(=O)O[C@@H]4C)n1)C(N)=O (stereo partly specified),Potency,[1],inactive
same,Potency,[2],inactive
